Shown is part of a subset that was picked to be rich in hits.
IDE exosite FP: displaces the probe from the exo-site of human IDE. purified IDE, FL-6b probe fluorescence polarization; active compounds read low. z-score at 20 µM. 17,000 compounds, 6.3% hits. AID 1259349;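 active means z-score of -3 or lower, meaning strong loss of probe binding signal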;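 further: His-tagged human IDE residues 42-1019 made in E. coli with 30 nM FL-6b probe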
Target sequence (P14735 42-1019 limits assumed): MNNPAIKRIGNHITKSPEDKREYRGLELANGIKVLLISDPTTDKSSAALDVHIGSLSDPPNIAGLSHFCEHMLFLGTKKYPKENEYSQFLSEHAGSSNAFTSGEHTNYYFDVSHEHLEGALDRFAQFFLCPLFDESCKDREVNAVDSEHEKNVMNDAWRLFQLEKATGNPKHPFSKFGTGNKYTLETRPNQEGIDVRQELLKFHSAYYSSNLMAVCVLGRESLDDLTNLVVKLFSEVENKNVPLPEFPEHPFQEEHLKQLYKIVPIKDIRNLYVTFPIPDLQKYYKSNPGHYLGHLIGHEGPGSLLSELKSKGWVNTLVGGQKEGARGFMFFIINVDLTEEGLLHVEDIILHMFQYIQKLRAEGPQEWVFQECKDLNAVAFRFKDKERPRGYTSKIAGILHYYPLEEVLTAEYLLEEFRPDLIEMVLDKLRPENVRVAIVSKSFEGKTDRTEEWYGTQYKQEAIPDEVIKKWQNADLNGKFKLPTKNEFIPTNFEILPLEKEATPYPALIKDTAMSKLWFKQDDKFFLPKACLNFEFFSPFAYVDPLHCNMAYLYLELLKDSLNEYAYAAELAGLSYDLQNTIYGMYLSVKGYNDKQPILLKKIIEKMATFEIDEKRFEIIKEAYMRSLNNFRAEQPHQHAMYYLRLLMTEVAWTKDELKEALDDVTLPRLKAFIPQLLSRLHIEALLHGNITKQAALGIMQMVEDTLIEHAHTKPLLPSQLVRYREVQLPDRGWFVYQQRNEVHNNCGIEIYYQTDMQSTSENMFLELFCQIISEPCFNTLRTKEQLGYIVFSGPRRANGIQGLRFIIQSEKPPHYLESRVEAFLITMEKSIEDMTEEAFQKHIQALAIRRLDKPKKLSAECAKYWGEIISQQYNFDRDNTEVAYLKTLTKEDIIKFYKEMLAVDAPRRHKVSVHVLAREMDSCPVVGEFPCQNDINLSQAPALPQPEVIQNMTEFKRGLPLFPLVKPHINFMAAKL
* marks the source's active call; other numbers are inactive results; ! = repeats disagree.

CCS(=O)(=O)N1CCCCN2[C@H](CO)[C@@H](c3ccc(-c4ccccc4F)cc3)[C@H]2C1 was read as IDE exosite FP 1.9.
`CCC(=O)N1CCCCN2[C@H](C1)[C@H](c1ccc(-c3cccnc3)cc1)[C@@H]2CO` gave IDE exosite FP 2.5.
Screening CN(C)CC#Cc1ccc([C@@H]2[C@H](CO)N3C(=O)CN(C(=O)Cc4ccccc4)C[C@@H]23)cc1 returned IDE exosite FP 1.
`COCC(=O)Nc1ccc2c(c1)OC[C@@H](C)N(C)C[C@H](C)[C@@H](OC)CN(C)C2=O` gave IDE exosite FP -0.3.
For CN1C(=O)c2cc(NS(C)(=O)=O)ccc2OC[C@H]2O[C@@H](CC(=O)N3CCOCC3)CC[C@@H]21 the results were IDE exosite FP -1.3.
For O=C(Nc1ccccc1)N1CCCCN2[C@H](CO)[C@H](c3ccc(-c4ccccc4)cc3)[C@H]2C1 the results were IDE exosite FP -0.68.
Screening CCS(=O)(=O)Nc1ccc2c(c1)C(=O)N(C)[C@@H]1CC[C@H](CC(=O)NCCCN3CCOCC3)O[C@H]1CO2 returned IDE exosite FP -0.088.
CO[C@H]1CN(C)C(=O)c2ccc(NC(=O)c3nc4ccccc4s3)cc2OC[C@@H](C)N(Cc2cccnc2)C[C@H]1C was read as IDE exosite FP -0.67.
C/C=C/c1ccc([C@@H]2[C@@H](CO)N3C(=O)CN(C(=O)Cc4cccnc4)C[C@H]23)cc1 was read as IDE exosite FP 1.1.
For O=C(Cc1ccccn1)N1CC(=O)N2[C@H](CO)[C@@H](c3ccc(-c4ccc(F)cc4)cc3)[C@H]2C1 the results were IDE exosite FP 3.3.
Screening COc1cccc(-c2ccc(C3[C@@H]4CN(C(=O)c5ccc(F)cc5)C[C@H]3N4)cc2)c1 (stereo partly drawn) returned IDE exosite FP 1.8.
Screening Cc1ccc(S(=O)(=O)Nc2ccc3c(c2)C(=O)N([C@H](C)CO)C[C@H](C)[C@H](CN(C)S(=O)(=O)c2cccs2)OCCCC[C@H](C)O3)cc1 returned IDE exosite FP 2.1.
`O=C(C1CCCC1)N1CC(=O)N2[C@@H](CO)[C@H](c3ccc(-c4ccccc4F)cc3)[C@@H]2C1` gave IDE exosite FP -5.7*.
Screening COc1ccc2c3c(n(C)c2c1)[C@H](CO)N(Cc1ccccc1OC)CC31CN(C)C1 returned IDE exosite FP -1.3.
Screening O=C(C1CCOCC1)N1CC(=O)N2[C@H](C1)[C@@H](c1ccc(Br)cc1)[C@@H]2CO returned IDE exosite FP 1.9.
Screening O=C(Nc1cc(F)ccc1F)N1CC(=O)N2[C@@H](CO)[C@H](c3ccc(-c4cccnc4)cc3)[C@@H]2C1 returned IDE exosite FP 1.6.
O=C1C[C@@H](c2ccccc2)C(=O)N[C@@H](c2ccccc2)C/C=C\C[C@@H](c2ccccc2)N1 was read as IDE exosite FP -0.22.
For CS(=O)(=O)N1[C@H](C#N)[C@@H](c2ccccc2-c2ccccc2F)[C@H]1CO the results were IDE exosite FP -0.14.
For O=C(c1ccncc1)N1CC(=O)N2[C@H](CO)[C@H](c3ccc(-c4cccnc4)cc3)[C@@H]2C1 the results were IDE exosite FP 1.6.
C/C=C/c1ccccc1[C@@H]1[C@H](C#N)N(c2nc(CC)cs2)[C@H]1CO was read as IDE exosite FP 1.
Screening COc1ccccc1-c1ccc([C@H]2[C@H](CO)N3CCCCN(C(=O)NC4CCCC4)C[C@@H]23)cc1 returned IDE exosite FP -12*.
For C[C@H](CO)N1C[C@H](C)[C@@H](CN(C)Cc2ccccc2)OCc2cn(nn2)CCCC1=O the results were IDE exosite FP -0.085.
CCC(=O)N(C)C[C@@H]1[C@H](c2ccc(-c3cccnc3)cc2)[C@H](CO)N1C(C)=O was read as IDE exosite FP 0.68.
COC(=O)c1ccc(CN2CC(=O)N3[C@@H](CO)[C@H](c4ccc(Br)cc4)[C@@H]3C2)cc1 was read as IDE exosite FP 1.6.
`CO[C@H]1CN(C)C(=O)c2ccc(NC(=O)NC(C)C)cc2OC[C@H](C)N(Cc2ccc(-c3ccccn3)cc2)C[C@H]1C` gave IDE exosite FP -0.65.
For O=C(c1cnccn1)N1CC(=O)N2[C@@H](CO)[C@H](c3ccc(/C=C/c4ccccc4)cc3)[C@@H]2C1 the results were IDE exosite FP -6.5*.
For O=C(c1ccccn1)N1C[C@@H]2N[C@H](C1)C2c1ccc(-c2ccccc2F)cc1 (stereo partly drawn) the results were IDE exosite FP -5.8*!.
`COc1ccc(-c2ccc([C@H]3[C@H](CO)N4C(=O)CN(C(=O)C5CC5)C[C@@H]34)cc2)cc1` gave IDE exosite FP -0.25.
CN(C)CC(=O)N[C@H]1CC[C@H](CCNC(=O)C2CCC2)O[C@@H]1CO was read as IDE exosite FP 1.5.
CCCC#Cc1ccc([C@H]2[C@@H](CO)N3CCCCN(S(=O)(=O)c4ccccc4F)C[C@H]23)cc1 was read as IDE exosite FP 1.9.
For CCC(=O)NC[C@H]1N[C@H](CO)[C@@H]1c1ccc(-c2cccc(C#N)c2)cc1 the results were IDE exosite FP 3.
For COc1ccccc1C#Cc1ccc([C@@H]2[C@@H](C#N)N(C(=O)C3CCCCC3)[C@@H]2CO)cc1 the results were IDE exosite FP -8.6*.
CO[C@@H]1CN(C)C(=O)c2cc(NS(C)(=O)=O)ccc2OC[C@@H](C)N(C(=O)C2CCOCC2)C[C@H]1C was read as IDE exosite FP -0.12.
For CC(C)NC(=O)N1CCCCN2[C@@H](CO)[C@H](c3ccc(C#CC4CC4)cc3)[C@@H]2C1 the results were IDE exosite FP 2.6.
CN(C)C(=O)c1cccc(-c2ccc([C@@H]3[C@H](C#N)N(C(=O)C4CC4)[C@H]3CO)cc2)c1 was read as IDE exosite FP 3.5.
`COc1ccccc1-c1ccc([C@@H]2[C@H](CO)N3CCCCN(C(=O)CN4CCOCC4)C[C@@H]23)cc1` gave IDE exosite FP -15*.
For CN(C)CC#Cc1ccc([C@H]2[C@H]3CN(C(=O)c4ccc(F)cc4)CC(=O)N3[C@H]2CO)cc1 the results were IDE exosite FP 4.6.
N#C[C@@H]1[C@@H](c2ccccc2-c2ccc(F)cc2)[C@@H](CO)N1C(=O)Cc1ccccc1 was read as IDE exosite FP 5.2.
Cc1ccccc1-c1ccc([C@@H]2[C@H](CO)N3CCCCN(S(=O)(=O)Cc4ccccc4)C[C@@H]23)cc1 was read as IDE exosite FP -4.7*.
COCC(=O)N1CCCCN2[C@H](C1)[C@H](c1ccc(C#Cc3cccnc3)cc1)[C@@H]2CO was read as IDE exosite FP 0.39.
Screening Cc1ccccc1-c1ccc([C@H]2[C@H]3CN(S(=O)(=O)c4cn(C)cn4)CCCCN3[C@H]2CO)cc1 returned IDE exosite FP -3.6*.
O=C(c1ccncc1)N1CCCCN2[C@H](CO)[C@@H](c3ccc(-c4ccccc4)cc3)[C@H]2C1 was read as IDE exosite FP 1.7.
COc1ccc2c3c(n(C)c2c1)[C@H](CO)N(C)CC31CN(C(=O)Nc2c(C)noc2C)C1 was read as IDE exosite FP 0.53.
Screening COc1ccccc1CNC(=O)C[C@@H]1CC[C@H]2[C@@H](COC[C@H](O)CN2Cc2ccc3c(c2)OCO3)O1 returned IDE exosite FP 0.81.
